Results published in PubChem BioAssay (NCATS).
Inconclusive results are not listed. Calls of active or inactive are those of the source. The call rests on the fitted dose curve; in most records, active means well fitted inhibition curve with a large enough effect; inconclusive means small, poorly fitted or top-dose-only effect; inactive means flat fitted curve, though single readings scatter.

target: Calcium and integrin-binding protein 1 (Homo sapiens) (UniProt Q99828); test: Primary qHTS for Identification of Calcium Integrin Binding Protein 1 (CIB1) Competitor (AID 1508620); details: CIB1-GST / FITC-alphaIIb peptide fluorescence polarization; series mostly up to 114 µM; activity change, negative = inhibition: at the top concentration; further: top concentration of the series differs between compounds
Sequence (Q99828 whole entry, looked up): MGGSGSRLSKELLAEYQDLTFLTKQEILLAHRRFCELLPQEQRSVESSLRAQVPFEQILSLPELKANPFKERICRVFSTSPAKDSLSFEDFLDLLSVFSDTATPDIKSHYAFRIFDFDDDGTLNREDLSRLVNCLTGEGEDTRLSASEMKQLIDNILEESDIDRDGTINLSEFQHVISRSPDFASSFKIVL
Procedure, shortened: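 Fluorescence polarization competition: GST-tagged CIB1 (1 uM final) preincubated with compound 15 min at room temperature, then FITC-labelled alphaIIb peptide (100 nM final) added. After 15 min at room temperature, polarization read at Ex 480/Em 540.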
On the % scale 0 is the no-effect control and ±100 the full control effect.

Row | SMILES | activity change, negative = inhibition
1 | C=C1CO[C@@]2(O[C@H]3CC4C5CC=C6C[C@@H](O)C[C@@H](O[C@@H]7OC[C@H](O)[C@H](O[C@@H]8OC[C@@H](O)[C@H](O)[C@H]8O)[C@H]7O[C@@H]7O[C@@H](C)[C@H](OC(C)=O)[C@@H](OC(C)=O)[C@H]7OC(C)=O)[C@]6(C)C5CC[C@]4(C)[C@@H]3[C@@H]2C)[C@@H](O)[C@H]1OC1OC(C)C(O)C(O)C1O (stereo not given in full) | -5.12% [at 12.4 µM] (inactive)
2 | C/C=C/CCC1Cc2cc(O)c(CCCC)c(O)c2C(=O)O1 (stereo not given) | 3.06% (inactive)
3 | C=C1C(=O)OC2CC(C)C(CCC(C)=O)=CCC12 (stereo not given) | 1.07% (inactive)
4 | CO[C@H]1C[C@@H]2CC[C@@H](C)[C@@](O)(O2)C(=O)C(=O)N2CCCC[C@H]2C(=O)O[C@H]([C@@H](C)C[C@@H]2CC[C@@H](O)[C@H](OC)C2)CC(=O)[C@H](C)/C=C(\C)[C@@H](O)[C@@H](OC)C(=O)[C@H](C)C[C@H](C)/C=C/C=C/C=C/1C | -16.7% (inactive)
5 | CC(=O)O[C@]1(C(C)=O)CC[C@H]2[C@@H]3CCC4=CC(=O)CCC4=C3[C@@H](c3ccc(N(C)C)cc3)C[C@@]21C | -4.5% (inactive)
6 | Cc1noc(-c2ccc(-c3ccc(CC(=O)O)cc3)cc2)c1NC(=O)O[C@H](C)c1ccccc1Cl | -7.63% (inactive)
7 | COc1ccc(C2Oc3c(OC)cc(CCCO)cc3C2COC2OC(CO)C(O)C(O)C2O)cc1OC (stereo not given) | -0.531% [at 57.7 µM] (inactive)
8 | CN[C@@H]1[C@H](O[C@H]2[C@H](O[C@@H]3[C@@H](O)[C@H](O)[C@@H](N=C(N)N)[C@H](O)[C@H]3N=C(N)N)O[C@@H](C)[C@]2(O)CO)O[C@@H](CO)[C@H](O)[C@H]1O | 2.69% (inactive)
9 | COc1c(C)cc(NC(=O)c2nn(Cc3ccc(F)cc3)c3c2CN(C(=O)c2ccc[nH]2)C[C@]3(C)C(N)=O)cc1C | 3.04% [at 30.2 µM] (inactive)
10 | C=C1/C(=C/C=C2\CCC[C@]3(C)[C@@H]([C@H](C)/C=C/[C@@H](C)C(C)C)CC[C@@H]23)C[C@@H](O)C[C@@H]1O | 4.66% (inactive)
11 | C[C@@H]1O[C@@H](O[C@H]2[C@@H]3C=CO[C@@H](O[C@@H]4O[C@H](CO)[C@@H](O)[C@H](O)[C@H]4O)[C@@H]3[C@@]3(CO)O[C@@H]23)[C@H](O)[C@H](OC(=O)/C=C/c2ccccc2)[C@H]1O | -7.98% [at 30.2 µM] (inactive)
12 | O=C(Nc1cccc2cccnc12)c1ccc(N2C(=O)[C@@H]3C4C=CC(C4)[C@@H]3C2=O)cc1 | -0.9% (inactive)
13 | CCn1nc(C2CCN(C(=O)CCO)CC2)nc1-c1cnc(N)c(-c2nnc(C(C)(C)C)o2)n1 | 1.92% (inactive)
14 | C=C1C(=O)OC2CC(C)C(CCC(C)O)=CCC12 (stereo not given) | -6.45% (inactive)
15 | Cn1cc(C2=C(c3coc4ccccc34)C(=O)NC2=O)c2cc(Br)ccc21 | 5.88% (inactive)
16 | CCC(C)C(=O)Oc1cc(C)ccc1C1(COC(=O)C(C)C)CO1 (stereo not given) | 1.16% [at 57.7 µM] (inactive)
17 | CN(C)C(=O)C(=O)c1cn(C)c2cc(Cl)c(C(=O)N3CCC(Cc4ccc(F)cc4)CC3)cc12 | -5.88% (inactive)
18 | C=C1C(=O)OC2/C=C(\COC(C)=O)CC/C=C(\C=O)CC(OC(=O)CC(C)C)C12 (stereo not given) | 0.72% [at 57.7 µM] (inactive)
19 | O=C(O)C1=CO[C@@H](O[C@@H]2O[C@H](CO)[C@@H](O)[C@H](O)[C@H]2O)[C@@H]2C(CO)=CC[C@H]12 | 3.35% [at 57.7 µM] (inactive)
20 | C/C=C/C1=CC2=C(CO1)C(=O)C(C)(OC(=O)c1c(C)cc(O)cc1OC)C(O)C2 (stereo not given) | -3.5% [at 57.7 µM] (inactive)

Row | SMILES | activity change, negative = inhibition
21 | C=C1CC[C@@H]2[C@](C)(CO)[C@H](O)CC[C@@]2(C)[C@@H]1/C=C/C1=CCOC1=O | -0.699% [at 57.7 µM] (inactive)
22 | C=CC1(C)CC(O)C(C(=C)C(=O)OC)C(O)C1C(=C)CO (stereo not given) | 4.99% (inactive)
23 | Cc1nc2ccc(CN(C)c3ccc(C(=O)NC(CCC(=O)O)C(=O)O)s3)cc2c(=O)[nH]1 (stereo not given) | -7.9% (inactive)
24 | COc1cc2c(cc1O)C1(Cc3ccc4c(c3C1O)OCO4)[N+](C)([O-])CC2 (stereo not given) | 3.61% [at 57.7 µM] (inactive)
25 | C=CC(C)(O)CC/C=C(\C)C(=O)OC1C(O)C(CO)OC(OC(=O)C23CCC(C)(C)CC2C2=CCC4C5(C)CCC(OC6OC(COC7OCC(OC(C)=O)C(O)C7OC7OC(COC(C)=O)C(O)C(O)C7OC(C)=O)C(O)C(O)C6OC6OCC(O)C(O)C6O)C(C)(C)C5CCC4(C)C2(C)C(O)C3O)C1OC1OCC(OC2OCC(O)C(OC3OCC(O)C(O)C3O)C2O)C(O)C1O (stereo not given) | 5.75% [at 12.4 µM] (inactive)
26 | CC/C=C\CC1C(=O)C=CC1(CCCCC1CCC(=O)O1)OC(C)=O (stereo not given) | -4.57% [at 57.7 µM] (inactive)
27 | CCC/C=C/C(=O)O[C@H]1CC(C)(C)CC2[C@@]13[C@H](O)C[C@]1(C)[C@@]2(CCC2[C@@]4(C)CC[C@H](O[C@@H]5O[C@H](C(=O)O)[C@@H](O)[C@H](O[C@@H]6O[C@H](CO)[C@H](O)[C@H](O)[C@H]6O[C@@H]6O[C@@H](C)[C@H](O)[C@@H](O)[C@H]6O[C@@H]6OC[C@](O)(CO)[C@H]6O)[C@H]5O[C@@H]5O[C@H](CO)[C@H](O)[C@H](O)[C@H]5O)C(C)(C)C4CC[C@]21C)O[C@H]3O (stereo not given in full) | 4.06% [at 12.4 µM] (inactive)
28 | COc1ccc(C#Cc2ccc(C(=O)N3CCC[C@@H](CO)C3)cc2)cc1 | 1.81% (inactive)
29 | C/C(=N\N=C(N)N)c1cc(NC(=O)CCCCCCCCC(=O)Nc2cc(/C(C)=N/N=C(N)N)cc(/C(C)=N/N=C(N)N)c2)cc(/C(C)=N/N=C(N)N)c1 | 75.8% (inactive)
30 | CCn1c(N)c(C(=O)NC)c(=O)c2ccc(C#CC(C)(O)COC)nc21 (stereo not given) | 5.09% (inactive)
31 | C/C=C(\C)C(=O)O[C@H]1C[C@](C)(O)[C@H]2CC=C(C)[C@H]2[C@@H]2OC(=O)[C@H](C)[C@H]21 | -4.35% [at 57.7 µM] (inactive)
32 | COc1ccc(C2(CNC(=O)c3ccc(NC(=O)c4ccco4)cc3)CCOCC2)cc1 | 0.952% (inactive)
33 | COc1cc(NC(=O)c2cccc(-n3cc(NC(=O)Nc4cccc(C)c4)cn3)c2)cc(OC)c1OC | 1.83% (inactive)
34 | CCC(C)C1NC(=O)C(Cc2ccccc2)NC(=O)C(CCCCCC(=O)C(O)CO)NC(=O)C2CCCCN2C1=O (stereo not given) | -0.317% [at 30.2 µM] (inactive)
35 | O=C(Nc1cnc(Cl)nc1)c1ccc(F)c(F)c1 | -0.139% (inactive)
36 | C/C(=C/CO)CCC1C(C)CCC2C(C)(C)CCCC12C (stereo not given) | 0.443% (inactive)
37 | CCOC(=O)c1cnc2ccc(-c3cncc(NS(=O)(=O)c4ccccc4)c3)cn12 | -5.92% (inactive)
38 | CC(C)=CCC[C@](C)(O[C@@H]1O[C@H](CO[C@@H]2OC[C@@H](O)[C@H](O)[C@H]2O)[C@@H](O)[C@H](O)[C@H]1O)[C@H]1CC[C@]2(C)[C@@H]1[C@H](O)C[C@@H]1[C@@]3(C)CC[C@H](O[C@@H]4O[C@H](CO)[C@@H](O)[C@H](O)[C@H]4O)C(C)(C)[C@@H]3CC[C@]12C | -7.27% [at 57.7 µM] (inactive)
39 | C=C[C@]1(C)C[C@H](O)[C@H]2C(=C)C(=O)O[C@@H]2[C@H]1C(=C)CO | -7.99% (inactive)
40 | CO[C@@H]1[C@H](O)CCC2(CO2)[C@H]1[C@@]1(C)O[C@@H]1CC=C(C)C (stereo not given in full) | 5.72% (inactive)
